An excerpt weighted towards active compounds, which were near 2.8% of everything screened.
Wnt bcat act: activates Wnt/beta-catenin signaling in a reporter cell assay; activator, plate reader; activation, % at 9.35 µM; 1.2% of 300,000 active; in the data active means activation above about 30%, passing the limit was not always enough; inconclusive means no clear call, values can overlap the other calls;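 further: 0% = neutral control wells and 100% = positive control wells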
FXN GAA850 act: activators of GAA850 frataxin (FXN) promoter; HEK293 lucGAA850 FXN promoter luciferase reporter, 24 h; percent of 10 µM SAHA response; activation, % at 6 µM; 0.56% of 360,000 active;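 active means activation above the average of all compounds screened plus 3 SD, cutoff fixed separately per campaign, cut at about 7.5% in these data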;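 further: 0% = DMSO wells and 100% = 10 µM SAHA wells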
esBAF inh: blocks esBAF chromatin remodeling in mouse ES cells; Bmi1-luciferase knock-in reporter, 24 h; 100% = twice the neutral-well signal; reporter increase, % at 12.5 µM; 2% of 350,000 active; in the data active means activation above about 40%; inconclusive means no clear call, values can overlap the other calls;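 further: 0% = median of the plate's neutral control wells and 100% = double that signal; a rise in the Bmi1 reporter signal indicates esBAF inhibition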
MITF TRPM1 HTS: increases MITF-driven TRPM1 promoter luciferase signal | SK-MEL-5 TRPM1-promoter luciferase, 24 h; % of positive control, neutral wells = 0 | activation, % at 12.5 µM | 0.75% of 300,000 active | AID 588334;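 active means mean activation of at least 80% with every replicate also reaching 80%; inconclusive means mean reaches 80% but some replicate falls short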;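 further: 0% = neutral control wells and 100% = parthenolide positive control wells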
GAA30 FXN cntr: activates GAA30 frataxin promoter, counter-screen for GAA850 activators; shares compounds with FXN GAA850 act; HEK293 lucGAA30 FXN promoter luciferase, 24 h; DMSO = 0%, 5 µM ipriflavone = 100%; activation, % at 6 µM; 66% of 1,900 active; AID 588350;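 active means mean activation above the mean of solvent-only control wells plus 3 SD, cut at about 22% in these data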;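 further: counterscreen of GAA850 promoter hits where activity marks nonselective or luminescence artifacts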
GAA850 confirm: confirmation of GAA850 frataxin (FXN) promoter activators | activation, % at 6 µM | shares compounds with FXN GAA850 act | AID 588351 | HEK293 lucGAA850 FXN promoter luciferase reporter, 24 h; 100% = activation by SAHA | 86% of 1,900 active;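 active means mean activation above a set limit taken from the primary screen, cut at about 8% in these data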;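 further: 0% = DMSO wells and 100% = 10 µM SAHA wells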
* hit, by the source's call.

For COc1cnn(-c2ccc(C)cc2)c(=O)c1SCc1ccccc1 the results were FXN GAA850 act 7.9*, esBAF inh -13, MITF TRPM1 HTS 65, GAA30 FXN cntr 66* and GAA850 confirm 25*.
`CN(c1ccccc1)c1ccc(/C=N/N2CCOCC2)cc1` gave FXN GAA850 act 7.9*, esBAF inh 31, MITF TRPM1 HTS 144*, GAA30 FXN cntr 114* and GAA850 confirm 36*.
`N#CC1=C(N)S[C@H](C(=O)C23CC4CC(CC(C4)C2)C3)[C@H]1c1ccncc1` gave Wnt bcat act -2, FXN GAA850 act 8.5*, esBAF inh -7, GAA30 FXN cntr 4 and GAA850 confirm 12*.
C[C@@H]1CN([C@@H](C)CO)S(=O)(=O)c2ccc(C#CC3(O)CCCC3)cc2O[C@@H]1CN(C)C(=O)Cc1ccncc1 was read as esBAF inh -15.
Screening Cc1cc(C)cc(N=Cc2ccc([N+](=O)[O-])s2)c1 returned FXN GAA850 act 16*, MITF TRPM1 HTS -26, GAA30 FXN cntr 1 and GAA850 confirm 6.
`CCCC(=O)Nc1ccc2c(c1)OC[C@@H](C)N(Cc1cncnc1)C[C@@H](C)[C@@H](OC)CN(C)C2=O` gave esBAF inh -2.
Cc1ccc(OCCOc2cccc(Br)c2)c([N+](=O)[O-])n1 was read as FXN GAA850 act 7.6*, MITF TRPM1 HTS 103*, GAA30 FXN cntr 81* and GAA850 confirm 40*.
For CCS(=O)(=O)c1ncc(Cl)c(C(=O)Nc2ccc(C)cc2)n1 the results were Wnt bcat act -8, FXN GAA850 act 19*, esBAF inh -3, GAA30 FXN cntr -61 and GAA850 confirm 1.
For O=S(=O)(Nc1ccc(N2CCCCC2)cc1)c1cccc2cccnc12 the results were FXN GAA850 act 8.0*, MITF TRPM1 HTS -2, GAA30 FXN cntr 19 and GAA850 confirm 7.
For CC(C)c1cn(CC[C@H]2CC[C@@H](NC(=O)C3CCCCC3)[C@H](CO)O2)nn1 the results were esBAF inh 0.
`CC1=CN2C(=N)/C(=C/c3ccc([N+](=O)[O-])o3)C(=O)N=C2S1` gave Wnt bcat act 0, FXN GAA850 act 12*, MITF TRPM1 HTS -89, GAA30 FXN cntr -55 and GAA850 confirm -17.
`CO[C@@H]1CN(C)C(=O)c2cc(NC(=O)C3CCC3)ccc2OC[C@@H](C)N(C(=O)Nc2ccc(C(F)(F)F)cc2)C[C@H]1C` gave esBAF inh 7.
For COC(=O)c1c(NC(=O)Cc2cccs2)sc(C(=O)N2CCCCC2)c1C the results were FXN GAA850 act 9.2*, esBAF inh -1, MITF TRPM1 HTS 10, GAA30 FXN cntr 8 and GAA850 confirm 9.3*.
CO[C@H]1CN(C)C(=O)c2cc(NC(C)=O)ccc2OC[C@@H](C)N(C(=O)CC2CC2)C[C@@H]1C was read as esBAF inh -1.
O=S(=O)(c1ccccc1F)N1CCN(c2nc3ccccc3s2)CC1 was read as Wnt bcat act 9, FXN GAA850 act 5 and MITF TRPM1 HTS 71.
`COc1cccc(N=c2oc3ccc(OC)cc3cc2-c2nc3ccccc3[nH]2)c1` gave Wnt bcat act 20, FXN GAA850 act 4, esBAF inh 8 and MITF TRPM1 HTS -9.
`C=CCNc1nc(Nc2ccccc2F)nc(OCC)n1` gave Wnt bcat act 18, FXN GAA850 act 9.4*, esBAF inh 85*, MITF TRPM1 HTS 45, GAA30 FXN cntr 80* and GAA850 confirm 36*.
`COc1ccccc1CNC(=O)C[C@@H]1C=C[C@H](NC(=O)CN(C)C)[C@@H](CO)O1` gave esBAF inh -2.
O=C(N/N=C\c1ccco1)Nc1cccc(Cl)c1 was read as Wnt bcat act 48*, FXN GAA850 act 9.0*, MITF TRPM1 HTS 64, GAA30 FXN cntr 103* and GAA850 confirm 38*.
`O=C(CN1CCOCC1)NCC[C@@H]1CC[C@@H](NC(=O)c2ccc3c(c2)OCO3)[C@@H](CO)O1` gave esBAF inh 2.
Screening COc1ccc(-c2csc(Nc3ccccc3)n2)cc1 returned Wnt bcat act 16, FXN GAA850 act 6 and MITF TRPM1 HTS 65.
Cc1cc(C(=O)COC(=O)c2nccnc2N)c(C)n1C was read as Wnt bcat act 14, FXN GAA850 act 9.1*, esBAF inh -21, MITF TRPM1 HTS 62, GAA30 FXN cntr 104* and GAA850 confirm 32*.
For c1ccc(CSc2snnc2-c2ccccc2)cc1 the results were FXN GAA850 act 4 and esBAF inh inconclusive.
CCCC(=O)Nc1ccc(-c2nc3cc(C)c(C)cc3o2)cc1 was read as FXN GAA850 act 9.8*, esBAF inh 19, MITF TRPM1 HTS 46, GAA30 FXN cntr 108* and GAA850 confirm 48*.
Screening CS(=O)(=O)c1ccc(C(=O)NCCN2C(=O)S/C(=C\c3cccnc3)C2=O)cc1[N+](=O)[O-] returned Wnt bcat act -9, FXN GAA850 act 14*, MITF TRPM1 HTS -68, GAA30 FXN cntr 148* and GAA850 confirm 44*.
Screening CCCCOC(=O)c1ccc(OC(=O)c2cccnc2)cc1 returned FXN GAA850 act 0, esBAF inh 23 and MITF TRPM1 HTS 9.
Screening COCCn1c(SCc2nc3ccccc3s2)nc2ccccc21 returned Wnt bcat act inconclusive, FXN GAA850 act 8.4*, esBAF inh 104*, MITF TRPM1 HTS 28, GAA30 FXN cntr 99* and GAA850 confirm 31*.
`O=C(Oc1ccccc1/C=C\C(=O)c1cc2ccccc2o1)c1cccc(F)c1` gave FXN GAA850 act 8.9*, MITF TRPM1 HTS 11, GAA30 FXN cntr 40* and GAA850 confirm 20*.
For Cc1cc(C)nc(SCc2csc(-c3ccccc3)n2)n1 the results were FXN GAA850 act 7.9*, MITF TRPM1 HTS 113*, GAA30 FXN cntr 115* and GAA850 confirm 40*.
`Cc1ccc(NC(=O)Cc2ccc(-c3ccccc3)cc2)nc1` gave Wnt bcat act 1, FXN GAA850 act 3 and MITF TRPM1 HTS -3.
For O=C(/C=C/c1ccc(O)c(O)c1)OCCc1ccccc1 the results were Wnt bcat act 9, FXN GAA850 act 16*, esBAF inh -68, MITF TRPM1 HTS 80, GAA30 FXN cntr 31* and GAA850 confirm 23*.
For Cc1cc(-c2ccc(N3CCOCC3)cc2)nc2ccccc12 the results were FXN GAA850 act 8.0*, MITF TRPM1 HTS 35, GAA30 FXN cntr 130* and GAA850 confirm 50*.
